# Results filed as inconclusive are left out. Where a structure was tested more than once in an assay, its records may differ in their call. Activity calls are given as the source filed them. Rule for the calls: active = hit-call score of the fitted dose curve at least 0.9, where 1 is the maximum; inconclusive = response in the unintended direction; inactive = score below 0.9.
# Biological target: human Neurotensin Receptor (NTS), NTSR1 (gene 4923) (UniProt P30989)
# Test: NVS_GPCR_hNTS: NovaScreen (NVS) G Protein-Coupled Receptor Assay for human Neurotensin Receptor (NTS) (AID 2283279)
# Method: (§1) NVS_GPCR_hNTS is a biochemical, single-readout assay that uses extracted gene-proteins from CHO in a cell-free assay. Measurements were taken 1 hour after chemical dosing in a 96-well plate.NVS_GPCR_hNTS is one of one assay component(s) measured or calculated from the NVS_GPCR_hNTS assay. It is designed to make measurements of radioligand binding, a form of binding reporter, as detected with scintillation counting signals by Filter-based radiodetection technology.Data from the assay component NVS_GPCR_hNTS was analyzed into 1 assay endpoint. This assay endpoint, NVS_GPCR_hNTS, was analyzed in the positive analysis fitting direction relative to DMSO as the negative control and baseline of activity. Using a type of binding reporter, loss-of-signal activity can be used to understand changes in the binding as they relate to the gene NTSR1. Furthermore, this assay endpoint can be referred to as a primary readout, because the performed assay has only produced 1 assay endpoint. To generalize the intended target to other relatable targets, this assay endpoint is annotated to the gpcr intended target family, where the subfamily is rhodopsin-like receptor.
# (§2) Binding assays used specific radioligands (tritiated, iodinated) with non-radioactive competitive displacement ligands in agonist or antagonist protocols (as indicated) and various reference compounds and inhibitors to titrate specific binding to receptors and transporters. Most enzyme assays (CYPs, kinases, phosphatases, proteases, HDACs) used recombinant protein and specific substrates (fluorescence mostly, some colorimetric and radioactive) and inhibitors, followed by a biochemical separation of substrate and product. All assays for the biochemical HTS were initially run in duplicate at a single concentration (10 uM for CYP450 assays and 25 uM for all others). Assay-chemical combinations meeting a pre-defined threshold (e.g., 30% inhibition and other criteria defined below) were then run in singleton concentration-response format with maximum concentration of 20 uM for CYPs and 50 uM for all others. Each assay was run with positive and negative controls, and concurrent controls on every plate. The follow-up (secondary) screen tested active chemical-pairs in concentration series, as well as a few additional assays not tested in the primary screen, some selected negative inactives, and several cases re-run in the concentration series for confirmatory purposes.
# human Neurotensin Receptor (NTS), NTSR1 (gene 4923), sequence (P30989 whole entry, looked up): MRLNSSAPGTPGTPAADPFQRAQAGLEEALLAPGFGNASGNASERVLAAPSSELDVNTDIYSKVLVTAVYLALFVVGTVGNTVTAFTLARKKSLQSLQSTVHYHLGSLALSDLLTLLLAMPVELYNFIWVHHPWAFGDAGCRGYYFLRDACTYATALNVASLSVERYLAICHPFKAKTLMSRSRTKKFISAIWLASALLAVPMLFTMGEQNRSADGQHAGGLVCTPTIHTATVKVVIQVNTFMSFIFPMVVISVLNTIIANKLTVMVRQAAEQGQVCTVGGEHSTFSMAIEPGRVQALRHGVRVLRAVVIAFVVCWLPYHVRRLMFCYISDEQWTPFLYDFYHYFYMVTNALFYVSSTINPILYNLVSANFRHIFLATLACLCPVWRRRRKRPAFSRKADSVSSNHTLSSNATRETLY
row,Compound,outcome
1,COC(=O)C(C)Oc1ccc(Oc2ccc(Cl)cc2Cl)cc1 (configuration not stated),inactive
2,COc1nc(C)nc(NC(=O)NS(=O)(=O)c2ccccc2Cl)n1,inactive
3,C#CCOS(=O)OC1CCCCC1Oc1ccc(C(C)(C)C)cc1 (configuration not stated),inactive
4,CNC(=S)S,inactive

# Biological target: human Opioid Receptor Delta 1 (Opiate D1), OPRD1 (gene 4985) (UniProt P41143)
# Sequence (P41143 whole entry, looked up): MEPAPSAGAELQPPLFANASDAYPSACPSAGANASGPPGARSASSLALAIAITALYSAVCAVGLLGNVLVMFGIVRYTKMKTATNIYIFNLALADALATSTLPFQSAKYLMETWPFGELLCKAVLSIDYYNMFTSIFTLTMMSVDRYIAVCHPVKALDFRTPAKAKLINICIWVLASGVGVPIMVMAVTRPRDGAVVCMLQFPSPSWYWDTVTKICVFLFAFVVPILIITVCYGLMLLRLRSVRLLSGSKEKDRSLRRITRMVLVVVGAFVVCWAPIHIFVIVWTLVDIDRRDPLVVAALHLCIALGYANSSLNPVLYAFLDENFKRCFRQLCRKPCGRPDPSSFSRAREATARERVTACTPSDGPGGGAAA
# Test: NVS_GPCR_hOpiate_D1: NovaScreen (NVS) G Protein-Coupled Receptor Assay for human Opioid Receptor Delta 1 (Opiate D1) (AID 2283280)
# Method: as §1, with “NVS_GPCR_hOpiate_D1” for “NVS_GPCR_hNTS”, “plate.NVS_GPCR_hOpiate_D1” for “plate.NVS_GPCR_hNTS”, “NVS_GPCR_hOpiate_D1,” for “NVS_GPCR_hNTS,”, “OPRD1.” for “NTSR1.”
# as §2, with “Assay-chemical combinations meeting a pre-defined threshold (e.g., 30% inhibition and other criteria defined below) were then run in singleton concentration-response format with maximum concentration of 20 uM for CYPs and 50 uM for all others.” left out
Compound,AC50,outcome
CO/C=C(/C(=O)OC)c1ccccc1Oc1cc(Oc2ccccc2C#N)ncn1,7.95 µM (active),inactive
CCOP(=S)(OCC)SCn1c(=O)oc2cc(Cl)ccc21,,inactive
CCCCNC(=O)OCC#CI,13.3 µM (active),inactive
OC(c1ccc(Cl)cc1)(c1cncnc1)c1ccccc1Cl (configuration not stated),12.5 µM (active),
CCCC1COC(Cn2cncn2)(c2ccc(Cl)cc2Cl)O1 (configuration not stated),2.09 µM (active),
COc1ccc(C(c2ccc(OC)cc2)C(Cl)(Cl)Cl)cc1,,inactive

# — PubChem BioAssay (EPA / NIEHS)
